Some test systems named below: NCI-H23 lung; NCI-H226 lung; NCI-H322M lung; HOP-62 NSCLC; NCI-H460 lung; HOP-92 NSCLC; NCI-H522 lung; 786-0 renal; COLO 205 colon; DU-145 prostate; K-562 leukemia; MALME-3M melanoma; MDA-MB-231 breast; RXF 393 renal; SF-268 CNS; SF-295 CNS; SF-539 CNS; UACC-257 melanoma; A549/ATCC NSCLC; M14 melanoma.
Experiment in all cases: NCI-60 one-dose screen, 48 h (100 = growth as untreated, 0 = no growth, -100 = all killed)
Common to all, as to settings: 10 µM unless noted

SMILES strings stand for the structures. The panel holds about 83,000 compounds, 20% with a hit somewhere; the sample as a whole holds those more often.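 Activity criterion: percent growth below 10, measured after cells in 96-well plates were exposed to a single compound concentration for 48 hours.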 Values without a mark were called inactive. Activity calls are given as the source filed them.

Turning to `CCCCCCCCNc1cc2c3c(c1)CCCN3CCC2`, the growth with NCI-H23 lung is -9.97% (active); in the test with NCI-H226 lung, 39.1%; with NCI-H322M lung, 111%; in the test on HOP-62 NSCLC it was 27%; in the test on NCI-H460 lung, 16.9%; in the test on HOP-92 NSCLC, -5.51% (active). For the same molecule, the growth in the test on NCI-H522 lung is -28.4% (active); in the test on 786-0 renal it was 42.7%; in the test with COLO 205 colon, 3.21% (active); with DU-145 prostate it was -2.64% (active); in the test on K-562 leukemia it was 18.8%; in the test with MALME-3M melanoma, 48.5%. In addition, the growth was 6.88% (active) in the test on MDA-MB-231 breast; 29.1% in the test with RXF 393 renal; 18.3% with SF-268 CNS; 14% in the test with SF-295 CNS; 8.74% (active) in the test with SF-539 CNS; -11.6% (active) in the test on UACC-257 melanoma.

As for `Cc1ccc(Nc2nc(-c3ccc(F)cc3)c(C#N)c(=O)n2C)cc1`, the growth with NCI-H23 lung was 66.7%; in the test on NCI-H226 lung, 64%; in the test on NCI-H322M lung, 74.8%; in the test on HOP-62 NSCLC it was 50.9%; in the test with NCI-H460 lung, 84.5%; in the test on HOP-92 NSCLC, 0.0271% (active). Further, the growth in the test with NCI-H522 lung is 49.7%; in the test on A549/ATCC NSCLC, 61.7%; in the test with 786-0 renal it was 67.5%; with DU-145 prostate, 72.7%; in the test on K-562 leukemia, 97.6%; in the test with MALME-3M melanoma, 45.8%. The growth with MDA-MB-231 breast is 23.4%; in the test with RXF 393 renal, 50.2%; in the test on SF-268 CNS, 66.5%; in the test on SF-295 CNS it was 79.1%; with SF-539 CNS it was 64.8%; in the test on UACC-257 melanoma, 74.5%. Also, the growth in the test with M14 melanoma is 77.9%.

With `Cc1ccc(C)c(-n2c(-c3ccc(Br)cc3)csc2=NC(=O)c2ccccc2F)c1`, the growth with NCI-H23 lung is 54.7%; in the test on NCI-H226 lung, 82.5%; in the test on NCI-H322M lung, 92.8%; in the test on HOP-62 NSCLC, 95.8%; in the test with NCI-H460 lung, 40.3%; with HOP-92 NSCLC, 67.6%. Besides, the growth in the test with NCI-H522 lung was 168%; in the test on 786-0 renal, 71.1%; in the test on COLO 205 colon, 92.9%; with DU-145 prostate it was 102%; in the test with K-562 leukemia, 23.9%; with MALME-3M melanoma, 73.9%. Further, the growth in the test with MDA-MB-231 breast is 84.1%; in the test with RXF 393 renal, 81.8%; in the test on SF-268 CNS, 99.6%; in the test with SF-295 CNS it was 73%; with SF-539 CNS it was 89%; in the test on UACC-257 melanoma, 57%. The growth in the test with M14 melanoma is 81.3%.

On to `COc1cc2nc(Nc3cccc(F)c3)nc(Nc3cc(C)[nH]n3)c2cc1OC`, for which the growth is -71.2% [20 µM] (active) with NCI-H23 lung; -49.4% [20 µM] (active) with NCI-H226 lung; -100% [20 µM] (active) in the test on NCI-H322M lung; -53.2% [20 µM] (active) in the test on HOP-62 NSCLC; -69.7% [20 µM] (active) in the test on NCI-H460 lung; -88.9% [20 µM] (active) in the test on HOP-92 NSCLC. Besides, the growth with NCI-H522 lung is -42% [20 µM] (active); in the test on 786-0 renal it was -81.8% [20 µM] (active); in the test with COLO 205 colon, -60.9% [20 µM] (active); in the test on DU-145 prostate, -94.7% [20 µM] (active); in the test on K-562 leukemia, -31.1% [20 µM] (active); in the test on MALME-3M melanoma, -98.1% [20 µM] (active). The growth in the test on MDA-MB-231 breast was -98.6% [20 µM] (active); in the test with RXF 393 renal, -88.7% [20 µM] (active); in the test on SF-268 CNS, -69.9% [20 µM] (active); in the test with SF-295 CNS, -92.1% [20 µM] (active); with SF-539 CNS, -100% [20 µM] (active); with UACC-257 melanoma, -62.4% [20 µM] (active). Also, the growth with M14 melanoma is -91.4% [20 µM] (active).

As to `C[C@H]1[C@H](C)CC[C@]2(C(=O)O)CC[C@]3(C)C(=CC[C@@H]4[C@@]5(C)C[C@@H](Cc6cn([C@@H]7O[C@H](CO)[C@@H](O)[C@H](O)[C@H]7O)nn6)[C@H](O)C(C)(C)[C@@H]5CC[C@]43C)[C@H]12`, the growth in the test on NCI-H23 lung was 97.7%; with NCI-H226 lung it was 94.3%; in the test with NCI-H322M lung it was 102%; with HOP-62 NSCLC, 88.9%; with NCI-H460 lung it was 107%; with HOP-92 NSCLC, 95.6%. Moreover, the growth in the test with NCI-H522 lung was 103%; in the test on A549/ATCC NSCLC it was 89%; in the test with 786-0 renal, 94.6%; with DU-145 prostate, 105%; in the test with K-562 leukemia it was 95.4%; in the test with MALME-3M melanoma, 108%. In addition, the growth in the test with MDA-MB-231 breast was 102%; with RXF 393 renal, 118%; in the test on SF-268 CNS, 103%; in the test on SF-295 CNS it was 98.8%; in the test on SF-539 CNS it was 109%; in the test with UACC-257 melanoma, 90.2%. For the same molecule, the growth with M14 melanoma was 93.9%.

For `COc1cccc(/C=C/C(=O)c2cc3c(N)c(C(=O)Nc4ccccc4C)sc3nc2C)c1`, the growth in the test on NCI-H23 lung is 70.4%; in the test on NCI-H226 lung it was 69.2%; in the test with NCI-H322M lung, 80.5%; with HOP-62 NSCLC it was 67.7%; in the test with NCI-H460 lung, 32.2%; in the test on HOP-92 NSCLC it was 74.1%. Further, the growth in the test with NCI-H522 lung is -7.9% (active); in the test on 786-0 renal, 9.79% (active); in the test with COLO 205 colon it was 92.2%; in the test on DU-145 prostate, 8.15% (active); with K-562 leukemia, 12.9%; with MALME-3M melanoma, 78.6%. Besides, the growth is 52.8% in the test with MDA-MB-231 breast; -10.2% (active) with RXF 393 renal; 28.9% in the test on SF-268 CNS; 74% with SF-295 CNS; 50.9% with SF-539 CNS; 83.2% in the test with UACC-257 melanoma. Also, the growth in the test on M14 melanoma was 47.5%.

In the case of `COc1ccc(NC(=O)c2sc3nc(C)c(C(O)c4ccccc4)cc3c2N)cc1` (stereo unspecified), the growth in the test on NCI-H23 lung is 28.7%; with NCI-H226 lung it was 57.9%; in the test on NCI-H322M lung it was 56.8%; in the test on HOP-62 NSCLC, 28.2%; with NCI-H460 lung, 10.1%; in the test with HOP-92 NSCLC, 78.9%. Besides, the growth in the test on NCI-H522 lung is 10.2%; in the test on 786-0 renal, 40.7%; in the test with COLO 205 colon, -5.84% (active); with DU-145 prostate, 14.1%; with K-562 leukemia, 8.04% (active); in the test with MALME-3M melanoma, 38%. The growth is 27.7% in the test on MDA-MB-231 breast; -7.22% (active) in the test on RXF 393 renal; 50.3% in the test with SF-268 CNS; 23.1% in the test with SF-295 CNS; -4.84% (active) with SF-539 CNS; 64.4% with UACC-257 melanoma. For the same molecule, in the test with M14 melanoma, the growth is 7.65% (active).

For `Cc1cc(F)ccc1S(=O)(=O)Nc1cc(-c2c(O)ccc3ccccc23)c(O)c2ccccc12`, the growth in the test with NCI-H23 lung is 16.7%; with NCI-H226 lung, 47.3%; in the test with NCI-H322M lung it was 79%; in the test on HOP-62 NSCLC, 80.1%; in the test on NCI-H460 lung it was 16.3%; in the test on HOP-92 NSCLC, 19.1%. In addition, the growth in the test on NCI-H522 lung was -36.2% (active); in the test on A549/ATCC NSCLC, 20.4%; in the test on 786-0 renal, 76.2%; in the test with DU-145 prostate it was 41.7%; with K-562 leukemia, 14.8%; with MALME-3M melanoma, 15.3%. For the same molecule, the growth with MDA-MB-231 breast is 22.7%; in the test with RXF 393 renal it was 27.1%; in the test on SF-268 CNS, 34.9%; in the test on SF-295 CNS it was 41.8%; in the test on SF-539 CNS, 6.5% (active); in the test with UACC-257 melanoma, 30.2%. In the test on M14 melanoma, the growth was 18.2%.

For the origin of these results see PubChem BioAssay (NCI).
